In PubChem BioAssay AID720648 (The Scripps Research Institute Molecular Screening Center, 2013):
Hit rate of the full screen: of about 370,000 compounds, about 3,100 (0.84%) were called active. This is one part of a sample in which actives are shown more often than they occur.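 The calls were made as follows: active = inhibition above the mean of compounds lying between control limits plus 3 SD, set per campaign (cut at about 8.5% in these data); inactive = the rest.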

Each compound was assayed against Disintegrin and metalloproteinase domain-containing protein 17 (Homo sapiens) (UniProt P78536) (assay: inhibition of ADAM17 peptide cleavage – biochemical, QFRET, primary screen (AID 720648;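 also: 0% = DMSO-only wells as the low control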)). Conditions: recombinant ADAM17, EDANS/DABCYL FRET peptide cleavage; at 6.95 µM; hits give high values.
Sequence of Disintegrin and metalloproteinase domain-containing protein 17 (Homo sapiens) (P78536 215-824 limits assumed): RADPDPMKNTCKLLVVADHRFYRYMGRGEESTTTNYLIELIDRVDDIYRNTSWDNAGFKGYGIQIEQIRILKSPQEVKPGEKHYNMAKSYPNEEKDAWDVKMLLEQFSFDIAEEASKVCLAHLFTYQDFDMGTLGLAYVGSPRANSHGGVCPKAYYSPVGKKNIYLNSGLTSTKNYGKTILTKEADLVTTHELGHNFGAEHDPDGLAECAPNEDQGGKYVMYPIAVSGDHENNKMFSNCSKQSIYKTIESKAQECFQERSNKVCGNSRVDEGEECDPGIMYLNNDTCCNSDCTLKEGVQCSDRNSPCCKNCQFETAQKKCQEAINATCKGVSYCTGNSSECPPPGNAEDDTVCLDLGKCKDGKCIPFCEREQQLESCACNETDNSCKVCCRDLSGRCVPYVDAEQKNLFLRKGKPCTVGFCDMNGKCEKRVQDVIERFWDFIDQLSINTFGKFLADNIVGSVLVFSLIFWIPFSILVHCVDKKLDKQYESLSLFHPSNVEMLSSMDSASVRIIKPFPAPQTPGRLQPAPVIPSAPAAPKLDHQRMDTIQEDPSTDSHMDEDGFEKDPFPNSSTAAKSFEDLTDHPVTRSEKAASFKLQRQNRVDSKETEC

inhibition, inactive:
C[C@H](CO)N1C[C@H](C)[C@@H](CN(C)C(=O)C2CCCCC2)OCc2cnnn2CCCC1=O 3%, CCOC(=O)[C@]12CCCC=C1N(Cc1ccc(OC)cc1)C(=O)[C@@H]2CC(=O)NCc1cccs1 -2.4%, CCOC(=O)[C@]12CCCC=C1N(Cc1ccc(OC)cc1)C(=O)[C@@H]2CC(=O)N1CCOCC1 -0.05%, COc1ccc(C(=O)NC2CC(C)(C)NC(C)(C)C2)cc1OC -2.12%, O=C(c1cccc(C(F)(F)F)c1)N1CC[C@H]2[C@H](CCCN2Cc2cc(F)cc(F)c2)C1 -0.58%, Cc1ccc(C2=CCN(C)C(=O)N2c2ccc(Cl)cc2)cc1 0.02%, CN(CCO)c1cccc2c1S(=O)(=O)N(Cc1cn(Cc3ccc(C(F)(F)F)cc3)nn1)Cc1ccccc1O2 -1.94%, N#CCCN(C(=O)COC(=O)C1CCN(c2ccc(C(F)(F)F)cn2)CC1)c1ccc(F)cc1 -2.71%, O=C(c1ccccc1)c1ccc(-c2ccccc2C(=O)NC2CCCCN(Cc3ccc(Cl)cc3)C2=O)cc1 (configuration not stated) -0.61%, CCOC(=O)C(=O)N(Cc1ccccc1)c1ccccc1C(=O)Nc1cc(OC)ccc1OC 4.35%, COc1ccccc1C(=O)NC1CCCCN(C(C)C)C1=O (configuration not stated) -7.08%, COc1ccc(C2C(C#N)=C(N)Oc3n[nH]c(C)c32)cc1CN1CCN(c2ccc(F)cc2)CC1 (configuration not stated) 0.41%, O=C(CCS(=O)(=O)c1ccccc1)Nc1ccc(Cl)c(Cl)c1 5.76%, COc1ccc(C(c2nnnn2C2CCCC2)N2CCN(C/C=C/c3ccccc3)CC2)cc1 (configuration not stated) -1.95%, CC(=O)C1(C(=O)Nc2nccs2)CC(c2ccccc2C(F)(F)F)=NO1 (configuration not stated) -1.77%, CC1CCN(c2ccc(C(=O)O)cc2NS(=O)(=O)c2ccc(Br)s2)CC1 -2.39%, O=C(NC1CCCCN(Cc2cccc(C(F)(F)F)c2)C1=O)c1ccccc1I (configuration not stated) -0.37%, C[C@]12c3[nH]c4ccc(Cl)cc4c3CCN1C(=O)[C@@H](CC(=O)NCCCn1ccnc1)C[C@@H]2C(=O)N1CCOCC1 4.49%, COc1ccc(CCC(=O)OCC(=O)Nc2ccc(C)c(S(=O)(=O)N(C)C)c2)cc1 0.46%, C=CCN1C(=O)[C@@H](CC(=O)N2CCN(C(=O)OCC)CC2)[C@]2(C(=O)OCC)CCCCC/C=C/12 -4.2%, COC(=O)[C@]12C[C@H](CC(=O)NCc3ccccc3)C(=O)N(CCc3ccc(OC)c(OC)c3)C1=C[C@H](C(C)(C)C)O[C@@H]2C 7.1%, CCn1c(SCC(C)=O)nc2sc3c(c2c1=O)CCCC3 -1.68%, C[C@@H]1COc2cccc(N3CCCC3)c2S(=O)(=O)N1C -5.16%, O=C1[C@H]2[C@@H](c3ccc(F)cc3)N3C(=O)N(c4ccc(C(F)(F)F)cc4)C(=O)[C@@]3(Cc3ccccc3)[C@H]2C(=O)N1C1CCCCC1 1.1%, COc1ccc(-n2c(SCC(=O)Nc3ccc4c(c3)OCCO4)nnc2-c2ccc(Cl)cc2)cc1 4.24%, COCCNC(=O)c1ccc(-n2c(SCc3cccnc3)nc3ccccc3c2=O)cc1 -0.26%, CCCCCN1CCCCC(NC(=O)C(C)CCC)C1=O (configuration not stated) -3.79%, CC(C)(C)[C@H]1C=C(C(=O)NCc2ccccc2)O[C@@H](OCc2ccc(CO)cc2)C1 2.4%, Cc1ccc(-n2c(SCC(=O)Nc3cccc4ccccc34)nnc2-c2ccccn2)cc1 0.17%, COc1ccccc1CCNC(=O)C1CCN(c2nc(C)cc(C)n2)CC1 -1.54%, CCC(=O)OCCCN1C(=O)CCC12CCC(c1ccccc1)CC2 (configuration not stated) 0.25%, O=C(CSc1ccccc1)Nc1cc(Cl)ccc1Oc1ccccc1 2.94%, COc1cc(/C=C/C(=O)n2cnc3ccccc32)cc(OC)c1OC -11.9%, CN1C[C@]2(C=C3CCCCC3n3c(=O)n(-c4ccccc4)c(=O)n32)N=C1NC(=O)c1ccccc1 (some centres not stated) -0.93%, CC(=O)c1cc(-c2ccc3ccccc3c2)c(=O)n2c1CCC2 -8.84%, CC(=O)NC(Cc1ccccc1)C(=O)NC1CCN(c2ncccc2[N+](=O)[O-])CC1 (configuration not stated) -2.81%, O=C(COC(=O)c1ccccn1)Nc1cccc2ccccc12 -0.52%, CCOC(=O)[C@]12CCCC3=C1N(CCC3)C(=O)[C@@H](CC(=O)NCc1cccs1)C2 0.06%, O=[N+]([O-])c1cc(S(=O)(=O)NCCc2ccccn2)ccc1Cl 0.55%, COc1ccc(Cn2cc(CN3[C@@H](CC(C)C)COc4cc(Br)ccc4S3(=O)=O)nn2)cc1 1.7%, COC(=O)[C@H](C(C)C)N1CCc2nnn(Cc3ccc(C)cc3)c2-c2ccccc2S1(=O)=O 2.97%, COC(=O)c1ccccc1Sc1c(/C=N/OCc2ccc(Cl)cc2)c(C(F)(F)F)nn1C -4.94%, Cc1cc(-c2ccc(C)c(S(=O)(=O)NCCCN(Cc3ccccc3)C(C)C)c2)on1 -3.83%, O=C(Nc1nc2ccc(Cl)cc2s1)c1cc(-c2ccc(Cl)cc2)nc2ccccc12 -5.76%, CN(C)c1ccc(NC(=S)N(CCc2ccccc2)C2CC(=O)N(c3c(Cl)cccc3Cl)C2=O)cc1 (configuration not stated) 2.09%, C[C@@H]1CN([C@H](C)CO)C(=O)CCCn2nncc2CO[C@@H]1CN(C)C(=O)OCc1ccccc1 -3.01%, Cc1ccc(CC2(C)C(=O)Nc3ccc(OC(F)(F)F)cc32)cc1 (configuration not stated) 8.02%, CCCC[C@H](C(=O)N(CC)c1ccccc1)[C@@H](O)c1ccc2ccccc2c1 4.5%, CCOC(=O)C1CCN(C(=O)C(C)(C)NC(=O)Nc2ccc(F)c(F)c2)CC1 0.09%, C=CCn1c(SCC(=O)Nc2ccc(NC(C)=O)cc2)nc2sc(C)c(C)c2c1=O -2.65%, CCOc1ccc(Nc2nc(Cc3nnc(SCC(=O)NC4CCCC4)n3C)cs2)cc1 -1.2%, O=C(OC12CCCN(C1)/C(=C/c1ccccc1)C2)c1ccco1 (configuration not stated) 6.28%, CCOC(=O)[C@]12CCCC3=C1N(CCC3)C(=O)[C@@H](CC(=O)NCC13CC4CC(CC(C4)C1)C3)C2 0.7%, CCOC(=O)c1ccc(CS(=O)c2ccc(Cl)cc2)o1 (configuration not stated) -2.74%, CC(C)CNc1cccc2c1S(=O)(=O)N(Cc1cn(Cc3ccc(Cl)cc3)nn1)Cc1ccccc1O2 -4.11%, O=C(CSc1nc2ccccc2n1Cc1ccccc1Cl)N/N=C\c1c[nH]c2ccccc12 4.92%, CN(C)S(=O)(=O)c1cccc(NC(=O)COC(=O)/C=C/c2cccs2)c1 -0.31%, CCCCC(=O)NNC(=S)NC(=O)C(c1ccccc1)c1ccccc1 1.95%, Fc1ccc2nc(COCc3nc4ccc(F)cc4[nH]3)[nH]c2c1 -1.4%, COC(CNC(=O)[C@H](Cc1ccccc1)NC1(C(=O)NC2CCCCC2)CCCCC1)OC -1.27%, COc1cccc(NS(=O)(=O)c2ccc(-c3coc(C)n3)cc2)c1 0.72%, COc1ccc(CNS(=O)(=O)c2cc(-c3cc(C)no3)ccc2C(C)C)cc1 3.19%, C[C@H]1CN([C@@H](C)CO)C(=O)c2cc(-c3cccc(F)c3)cnc2O[C@@H]1CN(C)S(C)(=O)=O 1.1%, COc1ccc(C(=O)OCCN(C)C2CN(Cc3cn(Cc4cccc(C)c4)nn3)S(=O)(=O)C2)cc1OC (configuration not stated) 0%, C[C@@H]1CN([C@@H](C)CO)C(=O)c2cccc(NC(=O)Nc3cccc4ccccc34)c2O[C@H]1CN(C)S(=O)(=O)c1ccccc1F -10.5%, O=C(Nc1cccc(Cl)c1)OC1CC2CC1[C@H]1CCCCN1[C@H]2Cc1ccccc1 (some centres not stated) -2.76%, O=C(CN1CCC(NC(=O)NCc2ccccc2)CC1)Nc1ccc2c(c1)OCCO2 -4.62%, COc1ccc(S[C@]2(C(=O)N(C)C)CC(=O)N(c3ccc(OC)cc3)[C@@H]2c2ccc(OC)cc2)cc1 3.23%, COc1ccc(NS(=O)(=O)c2ccc(C)c(C(=O)NCC(c3cccs3)N3CCOCC3)c2)cc1 (configuration not stated) -1.97%

inhibition, active:
O=C(Cc1ncc(C(F)(F)F)cc1Cl)Nc1cccc(Br)c1 10.2%, CCOc1ccccc1CNS(=O)(=O)c1cc(-c2cc(C)no2)ccc1C 10.2%, COc1ccc(C(CNC(=O)c2cc(S(=O)(=O)Nc3cccc(C)c3)ccc2C)N2CCCC2)cc1 (configuration not stated) 10.3%, CCN1C(=O)C(CC(=O)Nc2cc(C)ccc2C)SC1=Nc1ccc(S(N)(=O)=O)cc1 (configuration not stated) 9.07%, CC(C)(C)N1C(=O)[C@H]2[C@@H](c3ccc(Br)cc3)N3C(=O)N(c4cccc(Cl)c4)C(=O)[C@@]3(C)[C@H]2C1=O 10%, O=C(OCc1ccc(-c2ccccc2)cc1)c1cccc(O)c1 9.14%, Cc1ccc(-c2n[nH]c(=S)n2/N=C/c2cc3c(cc2[N+](=O)[O-])OCO3)cc1 8.7%, C=CCC[C@@H](Cc1ccc(F)cc1)C(=O)OC[C@H](Cc1c[nH]c2ccccc12)NC(=O)[C@@H](CC=C)CC(=O)N(CCO)Cc1ccccc1 20.9%, COc1ccc(C(=O)C2CCCN(S(=O)(=O)c3cccc(C)c3)C2)c(C)c1 (configuration not stated) 12.6%, CCOc1ccc(OCC)c(-c2c(=O)n(OCc3ccc(Cl)cc3)c3ccccc3[n+]2[O-])c1 9.36%, O=C(CSc1nc(-c2ccccc2)cs1)Nc1cccc([N+](=O)[O-])c1 8.67%, COc1ccc(C(CCN(Cc2ccc(OC)c(OC)c2)C(=O)CCl)c2ccccc2)cc1 (configuration not stated) 12.5%, O=C(COC(=O)c1ccccc1)Nc1ccccc1Sc1ccccc1 9.99%, COc1cc(/C=N/n2c(C)n[nH]c2=S)ccc1OCc1ccccc1 10.8%, Cc1sc2nc(SCC(=O)c3ccc(O)c(O)c3)n(Cc3ccco3)c(=O)c2c1C 10.2%, COc1ccc(S(=O)(=O)Nc2ccc(O)c(Sc3nc4ccccc4s3)c2)cc1 9.23%, C=CCOc1ccccc1/C=N/NC(=O)Cc1ccccc1 11.4%, Cc1ccc(Cn2nnc3c(=O)[nH]c(C4CCN(S(=O)(=O)/C=C/c5ccccc5)CC4)nc32)cc1 8.9%
